Test [1] deals with RAW-Dual. Description: NF-kB SEAP reporter activity, fold change vs agonist alone; higher = enhanced NF-kB activity. To be noted: library stock concentration (final ~1000-fold dilution): 10 mM, cytotoxicity flag (confluency mask): not cytotoxic. In short, it runs like this:
(§1)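 Library stock was pin-tooled at 50 nL into 384-well plates of RAW-Dual macrophages (50,000 cells/well, DMEM), followed 1 h later by a PRR agonist, and the cells were kept at 37 °C, 5% CO2. Supernatant collected after 20 hours was read for IRF by QuantiLuc luminescence and for NF-κB by QuantiBlue absorbance at 620 nm. Reporter activity is fold change over agonist-alone wells, and a well counted as cytotoxic when its IncuCyte confluency was below 70% of agonist controls in both mask sets.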

Test [2] deals with RAW-Dual. Put plainly: NF-kB SEAP reporter activity, fold change vs agonist alone; cytotoxicity flag (confluency mask): not cytotoxic; higher = enhanced NF-kB activity. Summed up: as §1
Where [3] appears, read: agonist: ODN 1826 (TLR9) 0.5 ug/mL.
[4] abbreviates: agonist: Pam2CSK4 (TLR2/6) 0.1 ug/mL.
[5] abbreviates: agonist: Pam3CSK4 (TLR2/1) 0.1 ug/mL.

The source of these data is the supplement of paper PMC10037445.

Over roughly 2,900 compounds, “NF-kB SEAP reporter activity, fold change vs agonist alone” has its median near 0.99; the highest 2% begin near 2.6. The full list was thinned out, with the highest values kept by preference.

As for `CCCS(=O)(=O)Nc1ccc(F)c(C(=O)c2c[nH]c3ncc(Cl)cc23)c1F`, the “NF-kB SEAP reporter activity” value was 0.891 in test [1] (agonist: Imiquimod (TLR7) […]) and 1.34 in test [1] (agonist: MPLA (TLR4) […]).
The like results for `COc1ccc(F)c(F)c1C(=O)c1cnc(NC2CCN(S(C)(=O)=O)CC2)nc1N` were, in that order, 0.977 and 0.905.
Regarding `CCN(C)S(=O)(=O)Nc1ccc(F)c(C(=O)c2c[nH]c3ncc(-c4cnc(C5CC5)nc4)cc23)c1F` (library stock concentration (final ~1000-fold dilution): 10 mM), the “NF-kB SEAP reporter activity” value worked out at 3.3 in test [2] (agonist: LPS (TLR4) 0.1 ug/mL), 1.55 in test [2] (setting [3]), 0.469 in test [2] (setting [4]) and 0.764 in test [2] (setting [5]).
Regarding `COc1ccc(F)c(F)c1C(=O)c1cnc(NC2CCN(S(C)(=O)=O)CC2)nc1N` (library stock concentration (final ~1000-fold dilution): 10 mM), the “NF-kB SEAP reporter activity” value in test [2] (agonist: LPS (TLR4) 0.1 ug/mL) came to 0.194; in test [2] (setting [3]) it was 0.985; in test [2] (setting [4]), 0.0957; in test [2] (setting [5]) it was 1.16.
Consider `CCN(C)S(=O)(=O)Nc1ccc(F)c(C(=O)c2c[nH]c3ncc(-c4cnc(C5CC5)nc4)cc23)c1F`, for which the figures for the “NF-kB SEAP reporter activity” value in test [1] (agonist: Imiquimod (TLR7) […]) and in test [1] (agonist: MPLA (TLR4) […]) were 1.24 and 1.62, respectively.
The like results for `O=C(c1c(F)ccc(NS(=O)(=O)N2CCC(F)C2)c1F)c1c[nH]c2ncc(-c3cnc(C4CC4)nc3)cc12` (stereo not drawn) were, in that order, 1.12 and 1.52.
Consider `O=C(c1c(F)ccc(NS(=O)(=O)N2CCC(F)C2)c1F)c1c[nH]c2ncc(-c3cnc(C4CC4)nc3)cc12` (stereo not drawn) (library stock concentration (final ~1000-fold dilution): 10 mM), for which the “NF-kB SEAP reporter activity” value in test [2] (agonist: LPS (TLR4) 0.1 ug/mL) was 3.62; in test [2] (setting [3]), 1.42; in test [2] (setting [4]), 0.526; in test [2] (setting [5]) it was 0.5.
The corresponding values for `CCCS(=O)(=O)Nc1ccc(F)c(C(=O)c2c[nH]c3ncc(-c4ccc(Cl)cc4)cc23)c1F` (library stock concentration (final ~1000-fold dilution): 10 mM) are 0.99, 0.941, 0.4 and 0.411.
The corresponding values for `CCCS(=O)(=O)Nc1ccc(F)c(C(=O)c2c[nH]c3ncc(Cl)cc23)c1F` (library stock concentration (final ~1000-fold dilution): 10 mM) are 1.48, 0.781, 0.389 and 0.505.
`CCCS(=O)(=O)Nc1ccc(F)c(C(=O)c2c[nH]c3ncc(-c4ccc(Cl)cc4)cc23)c1F`: the “NF-kB SEAP reporter activity” value was determined as 1.1 in test [1] (agonist: Imiquimod (TLR7) […]) and 1.3 in test [1] (agonist: MPLA (TLR4) […]).
Turning to `O=C(O)c1ccc(-c2c[nH]c3ncc(-c4ccccc4)cc23)cc1C1CCCC1` (library stock concentration (final ~1000-fold dilution): 10 mM), the “NF-kB SEAP reporter activity” value was 1.15 in test [2] (agonist: LPS (TLR4) 0.1 ug/mL), 0.388 in test [2] (setting [3]), 0.646 in test [2] (setting [4]) and 0.497 in test [2] (setting [5]).
On to `O=C(O)c1ccc(-c2c[nH]c3ncc(-c4ccccc4)cc23)cc1C1CCCC1`, for which the “NF-kB SEAP reporter activity” value in test [1] (agonist: Imiquimod (TLR7) […]) came out at 0.374; in test [1] (agonist: MPLA (TLR4) […]), 1.16.
The like results for `CCNC(=O)Nc1ccc(-c2nc3c(c(N4CCOCC4C)n2)CCN(C2COC2)C3)cc1` (stereo not drawn) were, in that order, 0.771 and 1.23.
In the case of `CCNC(=O)Nc1ccc(-c2nc3c(c(N4CCOCC4C)n2)CCN(C2COC2)C3)cc1` (stereo not drawn) (library stock concentration (final ~1000-fold dilution): 10 mM), the “NF-kB SEAP reporter activity” value in test [2] (agonist: LPS (TLR4) 0.1 ug/mL) is 0.974; in test [2] (setting [3]), 0.705; in test [2] (setting [4]), 0.395; in test [2] (setting [5]), 0.411.
`Cc1nc(NC(=O)N2CCCC2C(N)=O)sc1-c1csc(C(C)(C)C)n1` (stereo not drawn) (library stock concentration (final ~1000-fold dilution): 10 mM): the “NF-kB SEAP reporter activity” value in test [2] (agonist: LPS (TLR4) 0.1 ug/mL) is 0.881; in test [2] (setting [3]), 1.41; in test [2] (setting [4]), 1.32; in test [2] (setting [5]) it was 1.
Regarding `Cc1nc(NC(=O)N2CCCC2C(N)=O)sc1-c1csc(C(C)(C)C)n1` (stereo not drawn), the “NF-kB SEAP reporter activity” value in test [1] (agonist: Imiquimod (TLR7) […]) stood at 1.01; in test [1] (agonist: MPLA (TLR4) […]), 0.941.
